This passage reports PBM binding z-score results from the supplement of paper PMC6555819.

The subject of this assay is THRa homodimer (NR concentration 90 nM). Briefly: PBM binding z-score (relative to random genomic background probes); higher = stronger binding; sequences stand for … in GC…GCGATTGACAGCGTAGAATGAAGG
A digest of the protocol:
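Regression normalization was applied to scanned fluorescence from custom Agilent 4×180K protein-binding microarrays. Before scanning, arrays were incubated 1 h with ligand-free nuclear receptor dimers, and binding was detected with antibodies against each partner (one per run). Binding z-scores use the random background probes as reference.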
Sequence ACTATTAGTTGAGAAGAGGGCAACCGATAGGTTG yielded a PBM binding z-score of -0.313.
Sequence CGAACTAGGTCTGAACAGGACAGTGAAGGATGAT yielded a PBM binding z-score of -0.761.
The value for CCGAGTAGGTTATGGGGCATTCCGGCAACGGTGA was 0.142; that for GCTCGGATGACAAGGTCAGAGCTTTGTCCGTAGA was 1.09.
The same measure for CGAACTAGGTCAAAGGTCAAAGTCGAGCCAACCA: 1.53; for GCGACTGGTGCATCAGCAGGTTACCATAACTTAA: -0.356.
The value for TCTAGTTGGTCACGGAGGTCACACACGACGGGTA was 2.53; that for GTTGCTAGGTCAGGTTGGTCAGCTAACGGGTACG was 1.06; that for TCGTGTAGATCAGCAGGTTAAGAAAGCTGGCCAA was -0.429.
Sequence GCTGGCAGGCCATTTGGGTCACTCAATGACGGGC registered a PBM binding z-score of 0.617.
Consider TGAATCAGGTTATAAGATCAGGGAACGTTGCAAA, for which the PBM binding z-score was -0.129.
The same measure for AGCATGAGGTTATACGTAGATCAGGGAAGAAAGT: 0.665.
Take CCTAGCAGGCCAATTTGGGTCACTCAAGGCTTGA: the PBM binding z-score was found to be 0.606.
The value for GATACAGGGTCAAGACCAGAGTACGCGTATTGAT was 0.503; that for TCTCGGAGGACACGAAGGACAGAGCTTTCCAGAG was 0.544; that for CCGACTGGGCCACGAAAGGTCATTGATTCAGTGA was 0.668.
The same measure for ATCGAAAGGTCGAAGGTTAGTATACCCACCCGAA: 0.185; for TGAATGACGTTATAAGATCAGGGAACGTTGCAAA: -0.323.
The value for AGAATGAGGCTACCAAAGATCAGGGAAACGCTTG was -0.609; that for CAAACTAGGTCAAGGTCATAGTCGGTTTGTGCCA was 3.83.
Take TCACGGAGGACACGAAAGGTCAGAGCTCGACATC: the PBM binding z-score worked out at 1.26.
The value for ACTAGCAGGCCAGGTTTGGGTCACTCAAACAAAG was 0.999; that for TAGCCTAGGTCATGGGCCAGTAGACCACGCGAAC was 1.09; that for CCCTACGGGTCACTGACAGGTTATAGCATTTGGA was 0.405.
For GATACAGGGTCAACGCCAGAGTACGCGTATTGAT, the PBM binding z-score came out at 1.
With ACAGACAGGTGACGAAGGTAACTCAGGCTATCAT, the PBM binding z-score came to 0.0235.
For TCAGACAGGTGGAGGTAACTCAGGTACGCAGTCG, the PBM binding z-score was 0.639.
The value for TCTATTAGTTGATTAGGGCAGCCGAAACAGCGGA was 0.285.
With GCTAGCAGGCCATTTGGGACACTCAATGACGGGC, the PBM binding z-score was -0.00643.
In the case of TAGCCTAGGTCATGCAGGCCAGTATAGTGTCGGC, the PBM binding z-score was found to be 0.919.
The same measure for TCTTGTAGATCAAGCAGGTTAATAAAGCCTGAGT: -0.531.
The value for CTCCAAAGGTCGTGCTCAGGTGAGTATACCAAAC was 1.09; that for GCTGCTAGGTCCACTGATGGTCAGCTAAAGCTCG was -0.767.
Regarding ATATGTAGCTTATCGGGTCATTCAGTTTGCGCAT, the PBM binding z-score is 2.6.
The value for CCTCGGAGGACAGTAGGTCAGAGCTGTCCGCTTT was -0.152.
The value for AGAATGAGGTTATAAAGATCAGGGAATTGCGGTC was 0.473.
The value for GCTTGTAGATTAAGGTTAAGAAAGACTAAGCTAA was 0.778; that for CGTCAAAGTTCAATGTAACGTAACAGAAAGCAGC was -0.0537.
Take TCTATTAGTTGATAAGGGCAACCGAAACAGCGGA: the PBM binding z-score was 0.878.
The same measure for GCTAGTTGGTCAGTAAAAGGTCACAGACCGGTCG: 1.68.
